This is an account of results in PubChem BioAssay (NCI).

Structures are written as SMILES. About 83,000 compounds went through this panel and 20% of them were active in at least one assay; those are over-represented in the sample as a whole.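 For each line, cells grew in 96-well plates with the test compound present at a single concentration for 48 hours.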 A number with no mark means an inactive call. Active and inactive are the calls of the source. The calls were made as follows: active = growth percent below 10; inactive = the rest.

Test systems include NCI-H23 lung; NCI-H226 lung; NCI-H322M lung; HOP-62 NSCLC; NCI-H460 lung; HOP-92 NSCLC; NCI-H522 lung; A549/ATCC NSCLC; 786-0 renal; COLO 205 colon; DU-145 prostate; MALME-3M melanoma; MDA-MB-231 breast; RXF 393 renal; SF-268 CNS; SF-295 CNS; SF-539 CNS; UACC-257 melanoma; M14 melanoma; K-562 leukemia.
What all share (assay): NCI-60 one-dose screen, 48 h (100 = growth as untreated, 0 = no growth, -100 = all killed)
Settings in all cases: 10 µM

On to `CN1CCN(c2ccc(Nc3nc(NCCCNC(=O)C4CCCCC4)c4sccc4n3)cc2)CC1`, for which the growth in the assay on NCI-H23 lung was 60.3%; with NCI-H226 lung, 81.6%; with NCI-H322M lung it was 70%; in the assay on HOP-62 NSCLC it was 72.4%; in the assay on NCI-H460 lung, 52.9%; in the assay with HOP-92 NSCLC, 25.4%. Besides, the growth in the assay with NCI-H522 lung is 79.4%; in the assay on A549/ATCC NSCLC it was 59.5%; with 786-0 renal, 3.18% (active); in the assay with COLO 205 colon, 68.8%; with DU-145 prostate, 67.5%; in the assay with MALME-3M melanoma, -97.1% (active). Also, the growth with MDA-MB-231 breast was 39%; with RXF 393 renal, -36% (active); in the assay with SF-268 CNS it was 62.2%; in the assay with SF-295 CNS, 38.4%; in the assay with SF-539 CNS, -77.9% (active); with UACC-257 melanoma it was -30.7% (active). In addition, in the assay on M14 melanoma, the growth is -8.5% (active).

As to `Cc1ccc(-c2cc(-c3cc4ccccc4nc3Cl)[nH]c(=S)n2)cc1`, the growth was 71.5% with NCI-H23 lung; 74.2% with NCI-H226 lung; 81.7% with NCI-H322M lung; 90.1% in the assay on HOP-62 NSCLC; 83.3% in the assay on NCI-H460 lung; 44.7% with HOP-92 NSCLC. The growth is 37.8% with NCI-H522 lung; 85.5% in the assay with A549/ATCC NSCLC; 74.3% in the assay with 786-0 renal; 89.5% in the assay with COLO 205 colon; 63.7% in the assay with DU-145 prostate; 18.6% with K-562 leukemia. In addition, the growth was 46% in the assay with MALME-3M melanoma; 28.1% in the assay on RXF 393 renal; 77.8% in the assay with SF-268 CNS; 45.1% with SF-295 CNS; 55.7% with SF-539 CNS; 66.5% in the assay on UACC-257 melanoma. The growth with M14 melanoma was 15.9%.

As for `Cc1ccc(-c2nc3ccc(C(=O)N=Nc4c(O)[nH]c5ccc(Cl)cc45)cc3[nH]2)cc1`, the growth with NCI-H23 lung was -83.8% (active); in the assay with NCI-H226 lung, -17.6% (active); with NCI-H322M lung it was 3.76% (active); in the assay on HOP-62 NSCLC, -73.7% (active); in the assay on NCI-H460 lung, 4.47% (active); in the assay with HOP-92 NSCLC it was -35.8% (active). Moreover, the growth was -81.3% (active) with NCI-H522 lung; 28% in the assay on A549/ATCC NSCLC; -42.9% (active) in the assay on 786-0 renal; 3.66% (active) with COLO 205 colon; 6.16% (active) with DU-145 prostate; -28.7% (active) with MALME-3M melanoma. Besides, the growth with MDA-MB-231 breast is -73% (active); in the assay with RXF 393 renal, -68% (active); in the assay on SF-268 CNS, -33.4% (active); in the assay on SF-295 CNS, 10.1%; in the assay on SF-539 CNS it was 33.2%; in the assay with UACC-257 melanoma, 81.7%. In addition, the growth in the assay on M14 melanoma is 6.09% (active).

Turning to `CCCCCc1ccc(S(=O)(=O)N(C(C)=O)c2cc(-c3csc(N(C)C(C)=O)n3)ccc2N2CCN(C)CC2)cc1`, the growth is 43.6% in the assay with NCI-H23 lung; 72.2% in the assay on NCI-H226 lung; 55.8% in the assay on NCI-H322M lung; 51.6% with HOP-62 NSCLC; -41.6% (active) in the assay on NCI-H460 lung; -2.86% (active) in the assay on HOP-92 NSCLC. The growth in the assay on NCI-H522 lung is 55.5%; in the assay with A549/ATCC NSCLC, 40.1%; in the assay on 786-0 renal it was -16.2% (active); in the assay on COLO 205 colon, -71.6% (active); in the assay on DU-145 prostate, 46.4%; with MALME-3M melanoma, -93.3% (active). Also, the growth in the assay on MDA-MB-231 breast was -5.42% (active); in the assay with RXF 393 renal, -69.7% (active); with SF-268 CNS, 65.9%; in the assay with SF-295 CNS it was -88.2% (active); in the assay on SF-539 CNS it was -95.7% (active); with UACC-257 melanoma, -34.1% (active).

On to `CNC(=O)c1cccc(N2CCc3c2ccc(NC(=O)Nc2ccc(N4CCN(C)CC4)c(C(F)(F)F)c2)c3F)c1`, for which the growth in the assay on NCI-H23 lung was -85.6% (active); in the assay with NCI-H226 lung, 104%; with NCI-H322M lung, -92% (active); in the assay on HOP-62 NSCLC it was -80% (active); in the assay with NCI-H460 lung it was -81% (active); in the assay on HOP-92 NSCLC, -83% (active). The growth is -91.7% (active) in the assay on NCI-H522 lung; -86% (active) in the assay with A549/ATCC NSCLC; -95.6% (active) in the assay on 786-0 renal; 92.7% with COLO 205 colon; -76.2% (active) in the assay with DU-145 prostate; -96.3% (active) with MALME-3M melanoma. Moreover, the growth was -94.8% (active) in the assay on MDA-MB-231 breast; -85.3% (active) in the assay with RXF 393 renal; -62.7% (active) in the assay on SF-268 CNS; -97.2% (active) with SF-295 CNS; -100% (active) in the assay with SF-539 CNS; -35% (active) in the assay with UACC-257 melanoma. The growth with M14 melanoma is -93.3% (active).

As for `Cc1cc(C)nc(SCC(=O)Nc2ccc(S(N)(=O)=O)cc2)n1`, the growth was 100% in the assay on NCI-H23 lung; 98.5% with NCI-H226 lung; 102% in the assay with NCI-H322M lung; 108% with HOP-62 NSCLC; 134% in the assay on NCI-H460 lung; 101% in the assay with HOP-92 NSCLC. Besides, the growth in the assay with NCI-H522 lung is 95.9%; in the assay on A549/ATCC NSCLC it was 103%; with 786-0 renal, 105%; with COLO 205 colon it was 124%; with DU-145 prostate it was 114%; in the assay with MALME-3M melanoma, 99.1%. Also, the growth in the assay on MDA-MB-231 breast was 103%; with RXF 393 renal, 96%; in the assay with SF-268 CNS, 125%; in the assay with SF-295 CNS, 99.8%; in the assay with SF-539 CNS, 94.8%; in the assay with UACC-257 melanoma, 107%. Further, the growth in the assay with M14 melanoma is 114%.

Turning to `O=C(Nc1ccc(OCC(=O)c2ccccc2)cc1)Nc1ccc(Cl)c(C(F)(F)F)c1`, the growth was 25.4% with NCI-H23 lung; 8.87% (active) with NCI-H226 lung; 28% in the assay on NCI-H322M lung; 27.9% in the assay on HOP-62 NSCLC; 18.4% with NCI-H460 lung; -14.5% (active) with HOP-92 NSCLC. Also, the growth is -31.7% (active) in the assay with NCI-H522 lung; 25.4% in the assay with A549/ATCC NSCLC; 21% with 786-0 renal; -3.64% (active) in the assay with COLO 205 colon; 49.2% with DU-145 prostate; 10.4% in the assay with MALME-3M melanoma. The growth was 16.8% in the assay with MDA-MB-231 breast; -36.7% (active) with RXF 393 renal; 18.9% with SF-268 CNS; 13.2% with SF-295 CNS; 12.1% in the assay with SF-539 CNS; 7.84% (active) with UACC-257 melanoma. The growth in the assay on M14 melanoma was 17.5%.

Consider `Cc1cc2c(c(O)c1Br)-c1ncoc1C(=O)[C@]1(C)CC[C@H](C(C)C)[C@H]21`, for which the growth in the assay with NCI-H23 lung is 36.8%; in the assay on NCI-H226 lung, 38.5%; in the assay on NCI-H322M lung it was 65.7%; in the assay with HOP-62 NSCLC, 38%; in the assay on NCI-H460 lung, 18.4%; in the assay on HOP-92 NSCLC, 35.4%. Besides, the growth was -20.6% (active) with NCI-H522 lung; 16.5% in the assay on A549/ATCC NSCLC; 66.5% in the assay on 786-0 renal; -15.9% (active) in the assay with COLO 205 colon; 54% in the assay with DU-145 prostate; 31% with MALME-3M melanoma. The growth was 48.9% in the assay with MDA-MB-231 breast; 60.6% in the assay on RXF 393 renal; 49.4% in the assay with SF-268 CNS; 22.9% in the assay with SF-295 CNS; 14.3% in the assay with SF-539 CNS; 15.1% in the assay on UACC-257 melanoma.
